# An excerpt weighted towards active compounds, which were near 0.88% of everything screened.
# ERG-DNA inh: qHTS for Small Molecule Inhibitors of the ERG Ets/DNA interaction | fluorescence polarization, His-ERG Ets domain / labelled DNA | Potency, µM (doses to about 76.9 µM), most hits filed as inhibitors | AID 624246, 2012 | 370,000 tested, 0.028% active | Transcriptional regulator ERG (Homo sapiens), P11308; active = well fitted inhibition curve with a large enough effect in the polarisation, with a control signal flat; inconclusive = small, poorly fitted or top-dose-only effect, or effect the other way, or a change in a side signal; inactive = no such curve, though single readings can be large or run the other way; the % refers to the polarisation;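 note: polarization taken with two DNA probes labelled with fluorescein and Texas red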
#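 His-tagged ERG Ets domain (1 uM in the protein solution; 300mM KCl, 50mM Tris-HCl, 1mM EDTA, 1mM DTT, pH 7.5) received compound, then a probe mix of 5 nM fluorescein-DNA and 100nM Texas-615-DNA. Fluorescence polarization was read for both dyes.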
# RECQ1 helicase: qHTS Assay for Inhibitors of RecQ-Like Dna Helicase 1 (RECQ1). Potency, µM (top dose mostly 57.3 µM), hits mostly inhibitors. ATP-dependent DNA helicase Q1 (Homo sapiens), P46063. AID 2549, 2010. 240,000 tested, 0.54% active. RECQ1 DNA unwinding, red fluorescence kinetic read; note: nearly all actives have a fitted effect of over 30% in size
#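 50 nM RECQ1T1 preincubated 15 min with compound in Tris pH 8.0 buffer with MgCl2, DTT, Tween-20 and 2.5 ug/ml poly(dI-dC); started with 200 nM TAMRA/BHQ-2 forked duplex and 2 mM ATP. Unwinding read as fluorescence (525/598 nm), two reads 2 h apart.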
# BLM inh: qHTS Assay for Inhibitors of Bloom's syndrome helicase (BLM) | RecQ-like DNA helicase BLM (Homo sapiens), P54132 | recombinant BLM DNA unwinding, fluorescence dequenching | Potency, µM (doses to about 56.1 µM), actives largely listed as inhibitors | 350,000 tested, 0.2% active | AID 2528, 2010; note: nearly all actives have a fitted effect of over 35% in size
# APEX1 inh: qHTS Assay for Inhibitors of the Human Apurinic/apyrimidinic Endonuclease 1 (APE1) | recombinant APE1, TAMRA/BHQ-2 abasic DNA cleavage fluorescence | Potency, µM (highest dose often 65.8 µM), actives largely listed as inhibitors | AID 2517, 2012 | 350,000 tested, 0.35% active; note: nearly all actives have a fitted effect of over 55% in size
#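 Readout is kinetic fluorescence (ex 525, em 598 nm) from cleavage of 50 nM TAMRA/BHQ-2 THF abasic duplex by 0.75 nM APE1, compound added 15 min beforehand at RT.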
# WRN inhibitor: qHTS for Inhibitors of WRN Helicase. Bifunctional 3'-5' exonuclease/ATP-dependent helicase WRN (Homo sapiens), Q14191. WRN helicase unwinding, fluorescent forked duplex, kinetic. Potency, µM (top dose mostly 114 µM), hits mostly inhibitors. 360,000 tested, 0.46% active. AID 651768, 2012; note: nearly all actives have a fitted effect of over 55% in size
#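 Kinetic fluorescence helicase assay: unwinding of a quenched forked DNA duplex (100 nM final) with 2 mM ATP final raises red fluorescence (525/598 nm). Compounds sat 15 min at room temperature with 20 nM WRN beforehand.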
# GCN5L2 inh: qHTS Assay for Inhibitors of GCN5L2. Histone acetyltransferase KAT2A (Homo sapiens), Q92830. Potency, µM (highest dose often 58.9 µM), most hits filed as inhibitors. AID 504327, 2011. GCN5L2 HAT assay, ThioGlo1 CoA-SH fluorescence. 390,000 tested, 0.21% active
#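 GCN5L2 (20 nM) in 50mM HEPES pH 7.5, 0.1mM EDTA, 0.01% Tween-20 preincubated 15 min with compounds at room temperature. Reaction started with H3(1-25) 75uM, acetyl-CoA 70uM, ThioGlo1 50uM; CoA-thiol fluorescence (Ex340/Em540) read at 0 and 20 min.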
# Hits are given with their value; n = inactive; u = inconclusive; x = not tested or not shown; [ ] = dose if it differs, or a comment. Unless noted, calls come from the whole dose curve; as a rule, active = well fitted curve in the direction sought with a large enough effect; inconclusive = small, poorly fitted or top-dose-only effect, or another doubt; inactive = no such curve, though single readings can be large; an effect the other way counts as inactive or inconclusive.
SMILES,ERG-DNA inh,RECQ1 helicase,BLM inh,APEX1 inh,WRN inhibitor,GCN5L2 inh
COc1ccc(OC)c(Nc2nc(NCc3ccco3)c3ccccc3n2)c1,n,x,28µM,n,u,n
O=C(CSc1nc2ccccc2[nH]1)NCc1ccco1,x,n,n,n,n,n
CS(=O)(=O)N1CCN(c2ccccc2NC(=O)c2ccc(Br)o2)CC1,n,n,n,n,n,31.6µM
CSc1ccc(/C=N/NC(=O)c2ccc(C)c(C)c2)cc1,n,n,28µM,n,n[11.6 µM],u
CC(C)Oc1ccc(C(=O)N/N=C/c2ccc(-c3ccc(S(=O)(=O)Nc4ncccn4)cc3)o2)cc1,n,u,n,n,50µM,n
CS(=O)(=O)N1Cc2ccccc2CC1C(=O)OCC(=O)NCc1ccccc1 (centres undefined),n,x,x,u,u,n
COC(=O)c1c(NC(=O)Cc2coc3cc(C)ccc23)sc2c1CCCC2,n,x,n,x,x,n
COc1ccc(Cn2c3nc4ccccc4nc3c3c(=O)n(Cc4ccco4)cnc32)cc1,x,28.2µM,n,u,x,n
Cn1cnnc1SCC(=O)Nc1ncc([N+](=O)[O-])s1,n,x,x,8.44µM,39.8µM,n
COc1ccc2cc1Oc1cc3c(cc1OC)CC[N+](C)(C)C3Cc1ccc(cc1)Oc1c(OC)c(OC)cc3c1C(C2)[N+](C)(C)CC3 (centres undefined),x,x,n,x,x,20µM
Cc1ccccc1NS(=O)(=O)c1ccc(OCC(=O)N2CCCC2)cc1,n,n,n,n,n,n
CC(=O)/C(N=Nc1ccc(C(=O)O)cc1[N+](=O)[O-])=C(\C)O,n,n,n,10µM,n[11.6 µM],u
O=C(O)c1cc(Cl)c2c(c1)[C@@H]1C=CC[C@@H]1[C@H](c1ccc(S(=O)(=O)N3CCOCC3)cc1)N2,n,n,n,n,28µM,u
Cc1cc(C(=O)COC(=O)c2cc(Cl)c(O)c(Cl)c2)c(C)n1C,n,x,x,n,50µM,u
COc1cccc(S(=O)(=O)NCc2ccc(C(=O)Nc3ccc(C)cc3)cc2)c1,n,n,n,n,n,n
Cc1cc(C(=O)Nc2sc(C)c(C)c2C#N)no1,n,n,n,n,n,n
Cc1ccccc1C(=O)NC(=S)NCC1CCCO1 (centres undefined),n,n,n,n,n,2.5µM
Cc1ccccc1-n1c(C)cc(/C=C2/C(=N)N3C(c4ccccc4)=CSC3=NC2=O)c1C,n,n,n,n,n,n
CC(C)Cc1nnc(NC(=O)CN2C(=O)NC3(CC(C)CC(C)(C)C3)C2=O)s1 (centres undefined),n,x,x,n,n,n
CN1C(=O)C(=C2CCCCCC2)SC1=S,n,n,n,n,n,n
CCCCn1nnnc1C(c1cc2ccccc2o1)N(CCN(C)C)Cc1ccccc1 (centres undefined),x,x,x,x,n,x
C=C1C(=O)OC2CC1C(OC(C)=O)CC(C)=CCCC(C)=CCC[C@@]2(C)O (some centres undefined),x,n,n,n,x,n
O=C1NC(=O)/C(=C/c2cccn2-c2ccc(P(O)O)cc2)N1,x,x,x,n,x,x
O=C(N/N=C/c1ccc(OC(=O)c2ccccc2)cc1)c1cccnc1,n,x,n,u,56µM,n
COc1cc(/C=C2\SC(=O)N(CC(=O)Nc3ccc(C)cc3)C2=O)cc(Cl)c1OCC(=O)O,n,x,10µM,5.32µM,50.1µM,u
Cn1c2nc(=O)[nH]c(=O)c-2cc2ccccc21,x,x,x,x,n,x

# High-throughput results as filed in PubChem BioAssay.
